Test results reported in PubChem BioAssay (NCI).
About 79,000 compounds went through this panel and 15% of them were active in at least one assay; those are over-represented in the sample as a whole. Active and inactive are the calls of the source. Cut-off read from the data, not from the text of the source: active = growth inhibition above about 70%; inactive = the rest.

Columns and labels:
[1] = NCI Yeast Anticancer Drug Screen. Data for the rad52 strain (AID 147);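 note: 0% = growth of vehicle-treated control cultures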; conditions: S. cerevisiae rad52 mutant growth inhibition, stronger effect = higher value
Outline: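 The repair-mutant yeast strain was incubated with compounds, then growth was read and inhibition derived relative to vehicle.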

[2] = NCI Yeast Anticancer Drug Screen. Data for the wt1 strain (AID 149);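 note: 0% = growth of vehicle-treated wt1 cultures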; conditions: S. cerevisiae wt1 strain (SPY 50644) growth inhibition, stronger effect = higher value
Outline: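 Vehicle-normalised growth inhibition; strain wt1; compound exposure.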

[3] = NCI Yeast Anticancer Drug Screen. Data for the rad50EPP+ strain (AID 151);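 note: 0% = growth of vehicle-treated control cultures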; conditions: S. cerevisiae rad50 mutant strain, stronger effect = higher value
Outline: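 Vehicle-normalised growth inhibition; rad50EPP+ yeast strain, altered in DNA damage repair, compound-treated.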

[4] = NCI Yeast Anticancer Drug Screen. Data for the mgt1 strain (AID 153); conditions: S. cerevisiae mgt1 mutant growth inhibition, stronger effect = higher value
Outline: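 Vehicle-normalized growth inhibition is determined in mgt1 yeast, a strain selected for a defined alteration in DNA repair or cell cycle control.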

[5] = NCI Yeast Anticancer Drug Screen. Data for the rad50 strain (AID 155);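 note: 0% = growth of vehicle-only cultures of the same strain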; conditions: S. cerevisiae rad50 strain growth inhibition, stronger effect = higher value
Outline: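 A DNA repair-deficient yeast mutant serves as the test organism; compound-induced growth inhibition is calculated against vehicle-treated cells.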

[6] = NCI Yeast Anticancer Drug Screen. Data for the mec2-1 strain (AID 157); conditions: S. cerevisiae mec2-1 strain, stronger effect = higher value
Outline: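 Mutant yeast (mec2-1) grown with compound; growth inhibition relative to vehicle control reported.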

[7] = NCI Yeast Anticancer Drug Screen. Data for the rad14 strain (AID 159);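 note: 0% = growth of vehicle-treated control cultures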; conditions: S. cerevisiae rad14 strain growth inhibition, stronger effect = higher value
Outline: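 Vehicle-treated cultures served as the baseline for growth inhibition of a DNA repair-mutant yeast strain exposed to each compound.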

[8] = NCI Yeast Anticancer Drug Screen. Data for the sgs1 mgt1 strain (AID 161);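 note: 0% = growth of cultures given vehicle only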; conditions: S. cerevisiae sgs1 mgt1 strain, stronger effect = higher value
Outline: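 Growth of a repair-deficient yeast mutant was monitored after compound treatment and expressed as inhibition relative to vehicle-treated cultures.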

[9] = NCI Yeast Anticancer Drug Screen. Data for the CLN2oe strain (AID 163);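 note: 0% = growth of vehicle-only control cultures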; conditions: S. cerevisiae CLN2oe strain, stronger effect = higher value
Outline: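 Compounds are applied to yeast harbouring a defined cell-cycle control change; reduced growth compared with vehicle-treated controls gives the value.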

[10] = NCI Yeast Anticancer Drug Screen. Data for the cln2 rad14 strain (AID 165);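 note: 0% = growth equal to vehicle treated cultures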; conditions: S. cerevisiae cln2 rad14 strain, stronger effect = higher value
Outline: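 Readout is yeast growth inhibition versus vehicle-treated controls, using a strain with cln2 and rad14 alterations exposed to compound.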

[11] = NCI Yeast Anticancer Drug Screen. Data for the bub3 strain (AID 167); conditions: S. cerevisiae bub3 mutant strain, stronger effect = higher value
Outline: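 Inhibition values come from growth of compound-treated mutant yeast normalised to vehicle-treated controls.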

[12] = NCI Yeast Anticancer Drug Screen. Data for the wt2 strain (AID 169);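 note: 0% = growth of vehicle-treated yeast cultures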; conditions: S. cerevisiae wt2 strain growth inhibition, stronger effect = higher value
Outline: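 Against vehicle-treated controls, the growth of yeast exposed to each compound was compared, and the inhibition was recorded.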

[13] = NCI Yeast Anticancer Drug Screen. Data for the mlh1 strain (AID 171);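 note: 0% = growth of vehicle-treated control cultures of the same strain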; conditions: S. cerevisiae mlh1 strain growth inhibition, stronger effect = higher value
Outline: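 Measured: yeast growth. Reference: vehicle-treated controls. Organism: strain with a defined alteration affecting DNA damage repair or cell cycle control, treated with compound.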

[14] = NCI Yeast Anticancer Drug Screen. Data for the sgs1 strain (AID 173);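 note: 0% = growth of vehicle-only control cultures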; conditions: S. cerevisiae sgs1 mutant, stronger effect = higher value
Outline: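 Each compound was added to cultures of the altered yeast strain. Growth was recorded, and inhibition was derived by comparison with vehicle controls.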

[15] = NCI Yeast Anticancer Drug Screen. Data for the mlh1 rad18 strain (AID 175); conditions: S. cerevisiae mlh1 rad18 strain growth inhibition, stronger effect = higher value
Outline: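 Genetically defined yeast (DNA repair-deficient) exposed to compounds; growth inhibition determined relative to vehicle.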

[16] = NCI Yeast Anticancer Drug Screen. Data for the rad18 strain (AID 177); conditions: S. cerevisiae rad18 mutant growth inhibition, stronger effect = higher value
Outline: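 Vehicle-treated cultures served as the baseline for scoring compound-induced growth inhibition in DNA-repair-mutant yeast.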

[17] = at 5.0 µM (retest, dose inferred, filed as 0.5)
[18] = at 50.0 µM (retest, dose inferred, filed as 5.0)

Measured: growth inhibition

COc1ccc(/C=C(/C)[N+](=O)[O-])cc1
inactive: [1]; at 1.2 µM 8% | [1]; at 3.7 µM 36% | [2]; at 1.2 µM -28% | [2]; at 3.7 µM -21% | [2]; at 11.0 µM -18% | [3]; at 1.2 µM 57% | [4]; at 1.2 µM -22% | [4]; at 3.7 µM -17% | [4]; at 11.0 µM 0% | [5]; at 1.2 µM -10% | [5]; at 3.7 µM 23% | [5]; [17] 49% | [6]; at 1.2 µM -44% | [6]; at 3.7 µM -51% | [6]; [17] 16% | [6]; at 11.0 µM -34% | [7]; at 1.2 µM -20% | [7]; at 3.7 µM -25% | [7]; at 11.0 µM -24% | [7]; at 33.0 µM 69% | [8]; [17] 28% | [9]; at 1.2 µM -3% | [9]; at 3.7 µM -10% | [9]; at 11.0 µM -9% | [10]; [17] 37% | [10]; at 50.0 µM 60% | [11]; at 1.2 µM -27% | [11]; at 3.7 µM -28% | [11]; [17] 28% | [11]; at 11.0 µM -6% | [12]; at 1.2 µM -5% | [12]; at 3.7 µM -4% | [12]; at 11.0 µM -1% | [12]; at 33.0 µM 59% | [13]; at 1.2 µM -12% | [13]; at 3.7 µM -16% | [13]; at 11.0 µM -2% | [14]; at 1.2 µM 20% | [14]; at 3.7 µM 41% | [14]; at 11.0 µM 42% | [15]; [17] 22% | [16]; at 1.2 µM -14% | [16]; at 3.7 µM -8% | [16]; at 11.0 µM -17% | [16]; at 33.0 µM 42%
active: [1]; at 11.0 µM 81% | [1]; at 33.0 µM 95% | [1]; at 100.0 µM 99% | [2]; at 33.0 µM 72% | [2]; at 100.0 µM 99% | [3]; at 3.7 µM 83% | [3]; at 11.0 µM 94% | [3]; at 33.0 µM 97% | [3]; at 100.0 µM 99% | [4]; at 33.0 µM 80% | [4]; at 100.0 µM 99% | [5]; at 11.0 µM 79% | [5]; at 33.0 µM 94% | [5]; [18] 94% | [5]; at 50.0 µM 80.3% | [5]; at 100.0 µM 99% | [6]; at 33.0 µM 78% | [6]; [18] 98% | [6]; at 50.0 µM 90.3% | [6]; at 100.0 µM 99% | [7]; at 100.0 µM 99% | [8]; [18] 85% | [8]; at 50.0 µM 87.8% | [9]; at 33.0 µM 71% | [9]; at 100.0 µM 99% | [10]; [18] 94% | [11]; at 33.0 µM 93% | [11]; [18] 99% | [11]; at 50.0 µM 90.8% | [11]; at 100.0 µM 98% | [12]; at 100.0 µM 99% | [13]; at 33.0 µM 97% | [13]; at 100.0 µM 99% | [14]; at 33.0 µM 86% | [14]; at 100.0 µM 98% | [15]; [18] 99% | [15]; at 50.0 µM 81.5% | [16]; at 100.0 µM 99%
